# “And” between values parts separate entries of the source, which are not always exact repeats. Equal values may be shown once. Inconclusive results are not listed. For part of these data: Measured potencies and affinities stand elsewhere. The source made the active and inactive calls.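 How the source made its calls, unless noted: active means compounds killing one labelled cell type while sparing the other, by normalised counts and ratio limits, not self-fluorescent; inactive means the rest.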
# Tests used:
# [1] = liver-stage malaria parasite growth inhibition, primary screen, cell-based, HepG2, luciferase luminescence, HepG2 viability (AID 624349; in the data active means parasite load remaining mostly below about 12%, no sharp cut-off; inactive means mostly above about 10%;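 further: 100% = mean of DMSO negative control wells on the same plate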); settings: P. berghei liver stage in HepG2, luciferase luminescence, concentration not given here; parasite load remaining: stronger effect = lower value; viability: measured here: HepG2 viability without parasites
# [2] = differential killing of epithelial or mesenchymal cells, primary screen, imaging, PC-3E GFP, TEM4-18 mCherry, co-culture (AID 1345086); settings: imaging cell counts, at 1 µM; for red/green cell ratio (normalised): actives lie on both sides;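 on all read-outs here: cells exposed to compound for 72 h before imaging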;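 on red/green cell ratio (normalised): normalised mesenchymal count divided by normalised epithelial count so high means epithelial killing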
# [3] = system: Aerobactin synthetase IucA (Klebsiella pneumoniae hvKP1); test: Biochemical IucA enzyme inhibition primary screen of the Spectrum library (AID 1346200; call rule not given here;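 further: 100% = wells without compound and 0% = wells lacking enzyme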); settings: malachite green pyrophosphate, A620, at 8 µM, stronger effect = lower value
# [4] = polyglutamine-triggered caspase-3 activation inhibitors, cell-based (AID 1583); settings: polyglutamine-induced caspase-3 activation, cell assay; stronger effect = higher value;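 tested at 10 µM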
# [5] = suppressors of polyQ aggregation in yeast, 75Q-TubU reporter (AID 1593); settings: Yeast 75Q polyglutamine aggregation reporter
# [6] = rescue of polyQ-huntingtin neuronal dysfunction in worms, whole organism, C. elegans mechanosensory neurons, N-terminal huntingtin (AID 1599); settings: touch response, stronger effect = higher value
# [7] = inhibitors of mitochondrial cytochrome c release, biochemical, purified mitochondria (AID 1603); settings: stronger effect = lower value;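 further: mouse liver mitochondria challenged with calcium chloride; signal normalized to the plate average as 100%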
# [8] = inhibitors of polyQ protein aggregation (AID 1604); settings: polyglutamine-induced protein aggregation inhibition assay; stronger effect = higher value; tested at 2.5 µM
# [9] = enhancers of glutamate uptake in motor neurons, MN-1 cell line (AID 1612); settings: MN-1 motor neuron cells, stronger effect = higher value;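 further: tested at 1 µM final; 0% = mean of DMSO vehicle wells on each plate; positive means more glutamate uptake than control and negative means less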
# [10] = reducers of polyQ inclusions in PC12 cells, cell-based, NGF-treated PC12, GFPQ80 (AID 1614); settings: PC12 NGF-treated GFP-polyQ80 inclusion reduction;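 further: lower means fewer inclusions and 0 means no inclusions at all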
# [11] = suppressors of polyglutamine aggregation in yeast, 75Q-TubH (AID 1616); settings: S. cerevisiae 75Q-TubH polyglutamine aggregation suppression; stronger effect = higher value
# [12] = sensitizers of A549 cells to miR-34 induction, primary screen, imaging, A549 dox-inducible miR-34, nuclei and caspase counts (AID 1347080;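 active means compounds whose cell count with miR-34 switched on is under 0.7 times the count with it off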); settings: A549 miR-34 inducible, Hoechst nuclei count, 48 h
# [13] = survival rescue of mitochondrial mutant cells in low glucose, primary screen, MELAS cybrids, Rieske KO mouse fibroblasts, CellTiter-Glo (AID 1508586;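 active means mean z-score across replicates of 1.96 or higher in either the MELAS or the Rieske mutant cell line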;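 further: z relative to plate mean and SD of compound and empty wells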)
# [14] = viability rescue of complex I mutant cybrids, primary screen, cell-based, galactose medium, ATP luminescence (AID 1645843;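 active means z-score of at least 1.8 in each of two replicates, scored against plate mean and spread of sample wells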;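 further: positive z means more ATP and so rescue of galactose-driven cybrid death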); settings: complex I mutant cybrid cells, 72 h, stronger effect = higher value
# [15] = molecular target: Huntingtin (Homo sapiens) (UniProt P42858); test: inhibitors of mutant Htt aggregation in vitro, dose response, QA1 (AID 1584); settings: in vitro mutant huntingtin aggregation assay; confirmation test; at 10 µM; stronger effect = lower value
# [16] = protection against mutant huntingtin cytotoxicity, PC12 cells, LDH release (AID 1610); settings: PC12 mutant huntingtin toxicity, final LDH at 4 uM, stronger effect = lower value
# [17] = measured here: epithelial PC-3E GFP cell survival
# [18] = measured here: mesenchymal TEM4-18 mCherry cell survival
# [19] = measured here: relative caspase fold change +Dox/-Dox
# [20] = measured here: total cells with miR-34 induction, stronger effect = lower value
# [21] = measured here: total cells without miR-34 induction
# Sequence of Huntingtin (Homo sapiens) (P42858 whole entry, looked up): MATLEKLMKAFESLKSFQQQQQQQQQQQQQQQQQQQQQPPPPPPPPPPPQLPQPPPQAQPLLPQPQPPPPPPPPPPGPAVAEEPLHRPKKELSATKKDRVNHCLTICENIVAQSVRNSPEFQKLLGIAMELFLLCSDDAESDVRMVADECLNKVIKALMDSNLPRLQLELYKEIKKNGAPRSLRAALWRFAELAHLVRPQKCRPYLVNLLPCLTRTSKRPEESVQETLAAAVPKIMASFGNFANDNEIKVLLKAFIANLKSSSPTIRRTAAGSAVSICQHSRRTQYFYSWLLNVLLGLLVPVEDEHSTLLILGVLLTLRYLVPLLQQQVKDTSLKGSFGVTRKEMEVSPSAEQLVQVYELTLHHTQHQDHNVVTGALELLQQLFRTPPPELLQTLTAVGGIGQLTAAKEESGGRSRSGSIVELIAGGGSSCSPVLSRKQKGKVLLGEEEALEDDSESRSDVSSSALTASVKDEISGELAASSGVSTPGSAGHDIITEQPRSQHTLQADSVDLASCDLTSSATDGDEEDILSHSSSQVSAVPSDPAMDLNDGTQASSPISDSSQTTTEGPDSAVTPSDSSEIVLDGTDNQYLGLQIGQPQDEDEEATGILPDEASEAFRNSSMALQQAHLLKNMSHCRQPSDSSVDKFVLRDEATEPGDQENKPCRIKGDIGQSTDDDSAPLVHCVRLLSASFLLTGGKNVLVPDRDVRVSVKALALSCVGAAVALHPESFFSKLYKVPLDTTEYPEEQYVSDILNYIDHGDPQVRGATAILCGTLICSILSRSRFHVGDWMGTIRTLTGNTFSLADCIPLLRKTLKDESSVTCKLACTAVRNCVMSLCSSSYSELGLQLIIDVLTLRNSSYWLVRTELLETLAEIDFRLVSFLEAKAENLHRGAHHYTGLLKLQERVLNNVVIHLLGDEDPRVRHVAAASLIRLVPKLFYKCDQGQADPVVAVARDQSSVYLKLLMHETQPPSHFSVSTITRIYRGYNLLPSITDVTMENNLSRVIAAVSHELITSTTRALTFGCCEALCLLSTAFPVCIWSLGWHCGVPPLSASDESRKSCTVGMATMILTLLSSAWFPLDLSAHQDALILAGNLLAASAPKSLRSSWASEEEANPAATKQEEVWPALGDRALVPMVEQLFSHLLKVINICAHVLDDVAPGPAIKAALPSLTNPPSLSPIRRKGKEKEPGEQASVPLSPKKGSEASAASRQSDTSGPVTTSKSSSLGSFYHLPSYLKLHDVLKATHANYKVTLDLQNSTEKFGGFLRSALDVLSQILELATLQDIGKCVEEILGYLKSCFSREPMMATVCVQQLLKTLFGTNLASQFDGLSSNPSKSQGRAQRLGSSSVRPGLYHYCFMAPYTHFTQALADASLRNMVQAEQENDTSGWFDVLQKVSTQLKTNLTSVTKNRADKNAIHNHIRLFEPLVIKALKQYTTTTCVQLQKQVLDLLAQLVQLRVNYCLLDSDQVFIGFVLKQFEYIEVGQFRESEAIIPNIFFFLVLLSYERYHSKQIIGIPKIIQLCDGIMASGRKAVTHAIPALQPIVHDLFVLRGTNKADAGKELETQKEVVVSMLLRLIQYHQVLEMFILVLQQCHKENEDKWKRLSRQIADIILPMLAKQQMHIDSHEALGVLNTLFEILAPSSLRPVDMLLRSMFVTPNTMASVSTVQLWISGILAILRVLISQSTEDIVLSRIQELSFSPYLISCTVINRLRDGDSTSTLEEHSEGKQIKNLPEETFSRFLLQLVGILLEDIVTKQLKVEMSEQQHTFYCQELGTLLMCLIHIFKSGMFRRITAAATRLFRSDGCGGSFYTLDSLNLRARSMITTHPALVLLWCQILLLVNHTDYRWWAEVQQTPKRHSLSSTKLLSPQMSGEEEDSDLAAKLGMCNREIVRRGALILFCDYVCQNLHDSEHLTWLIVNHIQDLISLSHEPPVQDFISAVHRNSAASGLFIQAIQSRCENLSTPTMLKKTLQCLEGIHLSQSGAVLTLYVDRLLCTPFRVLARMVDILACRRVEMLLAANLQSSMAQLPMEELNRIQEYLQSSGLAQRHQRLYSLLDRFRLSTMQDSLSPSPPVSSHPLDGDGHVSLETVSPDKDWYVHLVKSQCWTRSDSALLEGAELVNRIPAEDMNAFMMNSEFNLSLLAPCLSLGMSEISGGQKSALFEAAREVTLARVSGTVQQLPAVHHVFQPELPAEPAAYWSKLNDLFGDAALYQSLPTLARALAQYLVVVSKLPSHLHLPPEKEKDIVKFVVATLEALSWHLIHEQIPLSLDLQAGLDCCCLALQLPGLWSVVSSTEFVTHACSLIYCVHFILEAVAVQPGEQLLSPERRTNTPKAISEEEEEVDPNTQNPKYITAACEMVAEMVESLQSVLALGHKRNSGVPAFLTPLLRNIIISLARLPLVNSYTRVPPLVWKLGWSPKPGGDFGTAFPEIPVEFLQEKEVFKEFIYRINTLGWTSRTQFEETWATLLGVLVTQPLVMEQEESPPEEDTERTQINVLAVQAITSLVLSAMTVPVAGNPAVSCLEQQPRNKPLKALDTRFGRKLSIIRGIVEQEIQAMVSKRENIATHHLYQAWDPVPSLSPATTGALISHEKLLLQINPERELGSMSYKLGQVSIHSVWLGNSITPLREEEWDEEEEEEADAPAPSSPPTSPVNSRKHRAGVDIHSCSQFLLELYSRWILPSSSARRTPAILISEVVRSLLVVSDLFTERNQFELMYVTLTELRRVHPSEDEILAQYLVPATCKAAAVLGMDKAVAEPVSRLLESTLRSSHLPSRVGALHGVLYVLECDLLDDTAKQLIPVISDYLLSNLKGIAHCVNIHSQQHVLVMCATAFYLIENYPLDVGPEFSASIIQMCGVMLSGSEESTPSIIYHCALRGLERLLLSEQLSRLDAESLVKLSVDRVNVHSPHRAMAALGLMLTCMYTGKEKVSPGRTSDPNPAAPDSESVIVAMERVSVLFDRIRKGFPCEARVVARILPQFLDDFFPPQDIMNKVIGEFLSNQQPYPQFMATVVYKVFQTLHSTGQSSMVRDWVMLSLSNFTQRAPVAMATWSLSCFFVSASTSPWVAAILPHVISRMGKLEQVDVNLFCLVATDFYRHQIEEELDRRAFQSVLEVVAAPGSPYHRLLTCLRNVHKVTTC
compound,measurement,setting,value
COc1cc2c3cc1Oc1c(OC)c(OC)cc4c1[C@@H](Cc1cccc(c1)Oc1ccc(c(O)c1)C[C@@H]3N(C)CC2)N(C)CC4,parasite load remaining,[1],114% (inactive)
same,viability,[1],67.7%
same,red/green cell ratio (normalised),[2],1.03 (inactive)
same,normalised cell number,[2]; [17],0.83
same,normalised cell number,[2]; [18],0.86
same,activity remaining,[3],112% (inactive)
CC1=C2CCC3C(CC[C@]4(C)C(=O)CCC34)[C@@]2(C)CCC1=O (stereo not given in full),parasite load remaining,[1],48.4% (inactive)
same,viability,[1],85.7%
same,red/green cell ratio (normalised),[2],0.88 (inactive)
same,normalised cell number,[2]; [17],1.27
same,normalised cell number,[2]; [18],1.12
same,activity remaining,[3],104% (inactive)
CCC(C)C(=O)O[C@H]1[C@H](O)C2C(CN3CC(C)CCC3[C@@]2(C)O)C2C[C@]34O[C@]5(O)C(OC(=O)C(C)(O)CC)CC[C@@]3(C)C5C(OC(C)=O)[C@@H](OC(C)=O)C4[C@@]21O (stereo not given in full),inhibition,[4],-14%
same,score,[5],1.53
same,rescue above control,[6],-1.62
same,cytochrome c release ratio,[7],0.8
same,inhibition of aggregation,[8],60.8%
same,glutamate uptake change,[9],12.6%
same,inclusion score,[10],2
same,aggregation suppression score,[11],1.64
same,parasite load remaining,[1],35.5% (inactive)
same,viability,[1],65.2%
same,red/green cell ratio (normalised),[2],0.9 (inactive)
same,normalised cell number,[2]; [17],1.11
same,normalised cell number,[2]; [18],1
same,activity remaining,[3],105% (inactive)
CC(=O)O[C@H]1CC[C@@]2(C)C(=CCC3C2CC[C@]2(C)C(=O)CCC32)C1 (stereo not given in full),parasite load remaining,[1],162% (inactive)
same,viability,[1],84.8%
same,red/green cell ratio (normalised),[2],0.81 (inactive)
same,normalised cell number,[2]; [17],1.28
same,normalised cell number,[2]; [18],1.04
same,activity remaining,[3],103% (inactive)
C=C/C=C\CC1=C[C@@H](OC(=O)[C@@H]2[C@@H](C=C(C)C)C2(C)C)CC1=O,red/green cell ratio (normalised),[2],0.66 (inactive)
same,normalised cell number,[2]; [17],1.35
same,normalised cell number,[2]; [18],0.89
same,fold change,[12]; stronger effect = lower value,0.949 (inactive)
same,fold change,[12]; [19],1.14
same,cell count,[12]; [20],8080
same,cell count,[12]; [21],8520
C[C@H](N)[C@H](O)c1ccccc1,parasite load remaining,[1],65.1% (inactive) and 27.2% (inactive)
same,viability,[1],97.7% and 73%
same,red/green cell ratio (normalised),[2],1.19 (inactive)
same,normalised cell number,[2]; [17],0.91
same,normalised cell number,[2]; [18],1.08
same,fold change,[12]; stronger effect = lower value,0.856 (inactive) and 0.884 (inactive)
same,fold change,[12]; [19],0.745 and 1.02
same,cell count,[12]; [20],11600 and 9670
same,cell count,[12]; [21],13500 and 10900
same,z-score,"[13]; MELAS cybrid survival, CellTiter-Glo 48 h, stronger effect = higher value",-0.606 (inactive)
same,z-score,"[13]; Rieske KO mouse fibroblast survival, CellTiter-Glo 72 h",-1.57
same,z-score,[14],-0.235 (inactive)
CC(C)=CCCC1(C)C=Cc2c(O)c3c(c(CC=C(C)C)c2O1)OC12C(=CC4CC1C(C)(C)OC2(C/C=C(/C)C(=O)O)C4=O)C3=O (stereo not given),inhibition,[4],78.5%
same,aggregation ratio,[15],0.274
same,score,[5],0.45
same,rescue above control,[6],-1.66
same,cytochrome c release ratio,[7],3.17
same,inhibition of aggregation,[8],100%
same,normalised LDH release,[16],0.491
same,glutamate uptake change,[9],-92.9%
same,aggregation suppression score,[11],0.449
same,red/green cell ratio (normalised),[2],1.03 (inactive)
same,normalised cell number,[2]; [17],1.09
same,normalised cell number,[2]; [18],1.13
same,activity remaining,[3],120% (inactive)
O=c1cccc2n1C[C@H]1CNCC2C1,parasite load remaining,[1],64.2% (inactive)
same,viability,[1],103%
same,red/green cell ratio (normalised),[2],0.78 (inactive)
same,normalised cell number,[2]; [17],1.31
same,normalised cell number,[2]; [18],1.02
same,activity remaining,[3],107% (inactive)
OCC(O)[C@H]1O[C@@H]2O[C@H](C(Cl)(Cl)Cl)O[C@@H]2[C@H]1O (stereo not given in full),red/green cell ratio (normalised),[2],0.83 (inactive)
same,normalised cell number,[2]; [17],1.02
same,normalised cell number,[2]; [18],0.85
same,fold change,[12]; stronger effect = lower value,0.871 (inactive)
same,fold change,[12]; [19],0.819
same,cell count,[12]; [20],8180
same,cell count,[12]; [21],9390
C[C@@H]1O[C@@H](O[C@H]2CC[C@]3(C=O)C4CC[C@]5(C)[C@@H](C6=CC(=O)OC6)CC[C@]5(O)C4CC[C@]3(O)C2)[C@H](O)[C@H](O)[C@H]1O (stereo not given in full),parasite load remaining,[1],3.9% (inactive)
same,viability,[1],51%
same,red/green cell ratio (normalised),[2],0.21 (inactive)
same,normalised cell number,[2]; [17],0.1
same,normalised cell number,[2]; [18],0.02
same,activity remaining,[3],95.5% (inactive)
COC1=CC(=O)OC(/C=C/c2ccccc2)C1 (stereo not given),red/green cell ratio (normalised),[2],0.84 (inactive)
same,normalised cell number,[2]; [17],0.94
same,normalised cell number,[2]; [18],0.79
same,fold change,[12]; stronger effect = lower value,0.833 (inactive)
same,fold change,[12]; [19],1.16
same,cell count,[12]; [20],4840
same,cell count,[12]; [21],5810
